# Results as given in PubChem BioAssay.
# Activity calls are given as the source filed them. Unless noted, the rule behind the calls is not given here.
# How the values were obtained:
# [1] = system: Wnt5a (protein binding on small-molecule microarray); experiment: small molecules binding Wnt5a protein – biophysical, small-molecule microarray, 635/667 nm fluorescence, primary screen (AID 1142); settings: 635 nm fluorescence, higher = more signal;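 note: fluorescence read at 667 nm with signal to noise per printed feature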
# [2] = ATP-based viability of Huh7 replicon cells – cell-based, CellTiter-Glo luminescence, basal, 48 h, cytotoxicity control for HCV replication inhibitor project, primary screen (AID 1143); settings: higher = more signal, called active from +8 up or from −8 down;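 note: Huh7 hepatoma cells carrying a hepatitis C replication reporter with no stimulus; test concentration not given here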
# [3] = Pseudomonas biofilm growth suppression – PAO1 strain, BacTiter-Glo luminescence, LB-PBS, primary screen (AID 1144); settings: P. aeruginosa PAO1 biofilm, 12 h, higher = more signal
# [4] = basal CRE-LacZ reporter activity in PC12 – cell-based, unstimulated, primary screen (AID 1145); settings: no forskolin, luminescence, 4.5 h, higher = more signal, called active from +8 up or from −8 down
# [5] = forskolin-driven CRE-LacZ activity in PC12 – cell-based, CRE-LacZ reporter, forskolin-stimulated, primary screen (AID 1146); settings: luminescence, 4.5 h, higher = more signal, called active from +8 up or from −8 down;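 note: PC12 cells with 6xCRE LacZ reporter stimulated by forskolin 10 µM; beta-galactosidase reporter signal reflecting CREB driven transcription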
# [6] = biological target: Streptavidin (Streptomyces avidinii) (UniProt P22629); experiment: compounds binding control protein streptavidin – biophysical, small-molecule microarray, 635/667 nm fluorescence, artefact control for SMM compound annotation, primary screen (AID 1147); settings: higher = more signal;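 note: signal reflects streptavidin binding to arrayed compounds as a control protein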
# [7] = probe aInhba binding on compound microarray – biochemical, small-molecule microarray, 635/667 nm fluorescence, primary screen (AID 1148); settings: higher = more signal;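 note: score merges 667nm spot fluorescence with signal-to-noise for antibody binding to printed compounds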
# Torsin-1A (Homo sapiens) [8] = biological target: Torsin-1A (Homo sapiens) (UniProt O14656); experiment: TOR1A wild-type binding on microarray – cell lysate, small-molecule microarray, lysate, 635/667 nm, primary screen (AID 1149); settings: COS7 hTOR1A-WT lysate, 635 nm fluorescence, higher = more signal
# Torsin-1A (Homo sapiens) [9] = biological target: Torsin-1A (Homo sapiens) (UniProt O14656); experiment: torsin A mutant lysate binding on microarrays – cell lysate, small-molecule microarray, COS7 lysate, 635/667 nm fluorescence, primary screen (AID 1150); settings: COS7 hTOR1A mutant lysate, 635 nm fluorescence, higher = more signal;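 note: score pools 667 nm emission and signal to noise measuring lysate protein binding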
# [10] = system: Sonic hedgehog protein (Shh); experiment: Sonic hedgehog microarray binding compounds – biochemical, small-molecule microarray, 635/667 nm fluorescence, primary screen (AID 1151); settings: 635 nm fluorescence, higher = more signal;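 note: Shh protein binding to compounds spotted on small-molecule microarray slides; score combines spot fluorescence intensity with signal-to-noise across triplicate slides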
# Sequence of Torsin-1A (Homo sapiens) (O14656 whole entry, looked up): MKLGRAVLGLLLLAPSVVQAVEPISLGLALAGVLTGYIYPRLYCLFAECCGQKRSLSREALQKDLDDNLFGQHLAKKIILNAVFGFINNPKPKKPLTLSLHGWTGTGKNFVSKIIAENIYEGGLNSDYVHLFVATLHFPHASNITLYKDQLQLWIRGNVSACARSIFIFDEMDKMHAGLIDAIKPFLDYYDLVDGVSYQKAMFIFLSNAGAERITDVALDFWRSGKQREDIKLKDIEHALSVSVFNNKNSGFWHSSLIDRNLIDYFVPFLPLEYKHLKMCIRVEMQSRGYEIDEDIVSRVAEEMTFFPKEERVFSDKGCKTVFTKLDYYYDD
# Sequence of Streptavidin (Streptomyces avidinii) (P22629 whole entry, looked up): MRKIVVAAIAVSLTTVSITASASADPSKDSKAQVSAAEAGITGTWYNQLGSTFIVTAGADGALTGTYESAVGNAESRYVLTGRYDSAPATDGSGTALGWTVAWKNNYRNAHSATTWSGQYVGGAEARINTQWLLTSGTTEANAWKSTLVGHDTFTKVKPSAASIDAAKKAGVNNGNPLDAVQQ
Compound,composite z-score [1],z-score [2],z-score [3],z-score [4],z-score [5],composite z-score [6],composite z-score [7],composite z-score (Torsin-1A (Homo sapiens) [8]),composite z-score (Torsin-1A (Homo sapiens) [9]),composite z-score [10]
C=CCC(OC(C)=O)[C@@H]1[C@@H](N(Cc2ccc(-c3ccccc3)cc2)C(=O)Cc2ccc(F)cc2)c2cc(OCCCO)ccc2N1C(=O)Cc1ccc2ccccc2c1 (stereo not given in full),0.261,0.189 (inactive),-0.59 (inactive),0.367 (inactive),0.997 (inactive),0.612,0.038,-0.194,-0.0043,-0.0096
COC(=O)[C@@]1(Cc2ccc(OC)cc2)[C@H]2c3cc(C(=O)N4CCCC4)n(Cc4ccc(S(C)(=O)=O)cc4)c3C[C@H]2CN1C(=O)c1ccccc1,0.21,-0.86 (inactive),-0.0122 (inactive),-0.185 (inactive),-0.755 (inactive),1.73,0.102,0.272,0.422,-1.12
COc1cc(NN2C(C(O)c3ccccc3)C=CC3C(=O)N(C)C(=O)C32)cc(OC)c1OC (stereo not given),0.107,-2.51 (inactive),-0.426 (inactive),0.0603 (inactive),-0.126 (inactive),0.194,0.0184,-0.0091,0.576,0.36
C=CCNC(=O)[C@@H]1[C@H]2C(=O)O[C@H](c3ccccc3)[C@H](c3ccccc3)N2[C@H](c2ccc(OCCO)cc2)[C@@]12C(=O)N(C(=O)OCCOC)c1ccc(C#CCCO)cc12,0.85,-3.32 (inactive),-0.594 (inactive),-0.375 (inactive),0.0859 (inactive),0.712,-0.0521,0.625,0.582,1.17
C=C(COC)C(=O)CC[C@@H](OC(=O)c1cccnc1)c1ccccc1OCCO,0.125,-3.79 (inactive),0.291 (inactive),19.7 (active),16.4 (active),-0.126,0.0355,0.882,1.14,0.786
C=C(COC)C(=O)CC[C@H](OC(C)=O)c1ccc(OCCO)cc1,0.632,-3.53 (inactive),-0.856 (inactive),2.77 (inactive),1.69 (inactive),-0.0693,-0.0675,1.2,0.647,1.85
CCCNC(=O)[C@@]1(C)c2ccccc2C(=O)N(Cc2ccccc2)[C@H]1c1ccc(CO)cc1,-0.15,-0.535 (inactive),0.62 (inactive),0.0924 (inactive),-0.163 (inactive),-1,0.101,-0.102,-1.96,-0.203
CC1CC/C=C\[C@H]2OC34C=CCN(CCN5CCOCC5)C(=O)[C@H]3N(C(C)CO)C(=O)[C@@H]4C2C(=O)O1 (stereo not given in full),-0.409,0.181 (inactive),0.156 (inactive),-0.0778 (inactive),-0.0178 (inactive),-1.16,-0.0933,-1.72,-1.58,1.41
O=C(NCCN1CCOCC1)[C@@H]1c2ccccc2C(=O)N(Cc2ccccc2)[C@H]1c1ccc(CO)cc1,-0.817,-1.62 (inactive),-0.996 (inactive),0.145 (inactive),-0.674 (inactive),1.49,-0.0719,-1.46,-0.21,-1.67
C=C(/C(=C/C[C@@H](OC(C)=O)c1ccc(OCCO)cc1)c1cc(C(=O)OC)ccc1OC)C(C)C,-0.0426,-2.02 (inactive),1.03 (inactive),3.85 (inactive),-0.27 (inactive),-0.124,0.167,0.856,0.693,1.41
O=C1OCCC/C=C\[C@H]2OC34C=CCN(c5ccc6ccccc6c5)C(=O)[C@H]3N(CCCO)C(=O)[C@@H]4C12 (stereo not given in full),-0.482,0.187 (inactive),2.06 (inactive),2.9 (inactive),-0.942 (inactive),-1.3,-0.21,-0.553,-1.1,-0.339
COCCOC(=O)N1C(=O)[C@@]2(c3ccccc31)[C@H](c1ccccc1OCCO)N1[C@H](c3ccccc3)[C@H](c3ccccc3)OC(=O)[C@H]1[C@@H]2C(=O)N1CCCCCCC1,1.82,-3.1 (inactive),-0.41 (inactive),-0.744 (inactive),4.93 (inactive),3.64,2.24,2.69,2.39,1.77
COc1cc(NN2C(C(O)C3CCCCC3)C=CC3C(=O)N(C)C(=O)C32)cc(OC)c1OC (stereo not given),0.265,0.187 (inactive),0.0648 (inactive),-0.133 (inactive),0.454 (inactive),2.2,0.502,-0.176,0.358,-0.68
CCOC(=O)C1=CCC(c2ccco2)N(S(=O)(=O)c2ccc(C)cc2)C1 (stereo not given),0.45,-2.95 (inactive),-1.65 (inactive),-0.0228 (inactive),0.887 (inactive),1.64,0.0841,0.55,1.24,0.409
O=C1[C@@H]2[C@@H](CC(COc3ccccc3)=C3[C@@H](CCc4ccccc4)OB(O)C[C@@H]32)C(=O)N1Cc1ccccc1,-0.0294,-1.91 (inactive),0.132 (inactive),1.94 (inactive),-1.12 (inactive),0.376,-0.0161,0.0258,0.256,0.919
[N-]=[N+]=NC[C@H](Cc1ccccc1)NC(=O)c1ccccc1,-0.022,-0.34 (inactive),0.138 (inactive),0.6 (inactive),-0.308 (inactive),0.148,-0.0695,0.601,0.265,-0.0168
CCCNC(=O)[C@@]1(Sc2ccc(C)cc2)CC(=O)N(C2CCCCC2)[C@@H]1c1ccc(CO)cc1I,0.108,-2.76 (inactive),0.687 (inactive),0.272 (inactive),1.38 (inactive),0.133,-0.198,0.0272,0.197,-0.158
